Source: PubChem BioAssay (NCI)
The panel holds about 83,000 compounds, 20% with a hit somewhere; the sample as a whole holds those more often.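 Cells were grown in 96-well plates and exposed to the test compound at a single concentration for 48 hours; results are reported as percent growth, with values below 10 considered active.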 A number with no mark means an inactive call. The source made the active and inactive calls.

Each compound was assayed on HS 578T breast (assay: NCI-60 one-dose screen, 48 h (100 = growth as untreated, 0 = no growth, -100 = all killed)). Conditions: 10 µM unless noted.
Experimental: Growth inhibition of the HS 578T human tumor cell line is measured as a screen for anti-cancer activity. Cells are grown in 96 well plates and exposed to the test compound for 48 hours. Compounds are tested at a single concentration, which is 10^-5 M for most compounds. The reported endpoint is percent growth (GI% or GIPRCNT), where numbers from 0 - 100% represent growth inhibition, and numbers from -100% - 0 represent cell death. For example, a value of 40 represents 60% growth inhibition. A value of 0 means no net growth occurred over the course of the experiment. A value of -40 indicates 40% of cells at the beginning of the experiment died by the end of the experiment. A value of -100 means all cells are dead at the end of the experiment.
NCI-60 Human Tumor Cell Lines Screen was performed using the standard one-dose NCI protocol, which is described in more detail at https://dtp.cancer.gov/discovery_development/nci-60/default.htm.
Compounds with GIPRCNT values below 10 were considered active. Activity score was based on GIPRCNT using the following formula: […]
Score is 0 for GIPRCNT values of 100 or above, 50 for GIPRCNT values of 0, and 100 for GIPRCNT values of -100.
`CCCNC(=O)Oc1ccc(/C(=C(/C)Cc2ccc(OC)cc2)c2ccc(OCCCN(C)C)cc2)cc1` gave a growth of 72.3%. Compound `CC(C)n1cnc2c(=S)nc[nH]c21` has a growth of 108%. `COc1ccc(-c2ccc3cnc4sc(-c5ccc(OC)cc5)nc4c3n2)cc1` was tested, and the growth was 94.4%. `CC1=Nc2cnc(Nc3ccc(OCCN4CCCC4)cc3)nc2Nc2ccccc21` was tested, and the growth was 41.5%. In the case of `C=C(CNCCc1ccc(O)cc1)[C@@H]1CC[C@]2(CO)CC[C@]3(C)[C@H](CC[C@@H]4[C@@]5(C)CCC(NCCO)C(C)(C)[C@@H]5CC[C@]43C)[C@@H]12` (stereo not given in full), the growth is reported as -61.1% (active). `O=C(Cn1cc(CN2CCCCCC2)nn1)Nc1ccc2c(ccn2Cc2ccccc2)c1` gave a growth of 88.5%. `Oc1ccc(CCn2c(O)c(/C=C3\CN=c4ccccc4=N3)sc2=S)cc1` gave a growth of 68.5%. `CN(C)CC(=O)Nc1ccc2ncnc(Nc3ccc(Oc4cccc(C(F)(F)F)c4)c(Cl)c3)c2c1` showed a growth of 79.1%. `O=C1Nc2ccc(I)cc2C1=O` was tested, and the growth was 97.8%. In the case of `COc1cc2c(c(OC)c1OC)CCC(c1cccc(C(=O)Nc3cccc(Br)c3)c1)O2` (stereo not given), the growth is reported as 66.7%. In the case of `CN(C)c1ccc(/C=C/C(=O)c2ccc(-n3cc(CN4CCN(c5cc6c(cc5F)c(=O)c(C(=O)O)cn6C5CC5)CC4)nn3)cc2)cc1`, the growth is reported as 57.4%. In the case of `O=C(Nc1ccc(-c2nc(N3CCOCC3)c3cccn3n2)cc1)Nc1cccnc1`, the growth is reported as -32.3% (active). For `COc1ccc(-c2nc(SCC(C)C)nc(N/N=C\c3ccc(F)cc3)c2C#N)cc1`, the growth was 62.4%. For `COP(=O)(OC)C(C)(C)CC(=O)CC(C#N)(C#N)C(C#N)C#N`, the growth was 104%. `Brc1ccc(-n2cc(-c3nn[nH]n3)c(-c3cccs3)n2)cc1` was tested, and the growth was 96.3%. In the case of `C=CCn1c(SCC(=O)Nc2ccc(C(=O)/C=C/c3cc4cc(OC)ccc4nc3Cl)cc2)nnc1-c1ccc(Br)cc1`, the growth is reported as 89.2%. `O=C(Nc1cc(Cl)ccc1O)c1ccc(Nc2ccnc(C(F)(F)F)c2)cc1` gave a growth of 49.9%. In the case of `COc1ccc2[nH]cc(-c3nc(-c4cn(C)c5c(Cl)nccc45)cs3)c2c1`, the growth is reported as 54.3%. For `Cc1ccc2c3c(c(=O)[nH]c2c1)C1(C(C#N)=C(N)O3)c2cc(Br)ccc2-c2ccc(Br)cc21`, the growth was -5.5% (active). In the case of `CCc1n(Cc2ccc3ccccc3c2)cc[n+]1Cc1ccc2ccccc2c1`, the growth is reported as 4.38% (active). Work on `CN[C@]12CC3(C=CC(=O)C=C3)O[C@@]1(Cc1ccc(OC)cc1)N(C)C(=O)N2` yielded a growth of 96.8%. `C=C(C)[C@@H]1CC[C@]2(C(=O)N3CCN(C)CC3)CC[C@]3(C)[C@H](CC[C@@H]4[C@@]5(C)CC(=C/c6ccncc6)/C(=N/O)C(C)(C)[C@@H]5CC[C@]43C)[C@@H]12` gave a growth of 87.5%. For `O=C(CSc1nc(-c2ccccc2)[nH]c1S(=O)(=O)c1ccccc1)NC1CC1`, the growth was 99.2%. For `CCOc1nc(-c2ccccc2)cc2c(O)c(C(=O)NN)[nH]c(=O)c12`, the growth was 87.6%. Compound `CO[C@]12C=C/C(=C(/C(=O)OCc3cccnc3)C(=O)CCCCCCCC[C@@]3(OC)C=C/C(=C(/C(=O)OCc4cccnc4)C(=O)CCCCCCCC1)O3)O2` has a growth of 37%. `CC(C)c1ccc(COCc2cc(CN3CCCC3)c(O)c3ncccc23)cc1` showed a growth of 41.6%. Work on `O=C1C(Cl)=C(Nc2ccc(O)cc2)C(=O)N1Cc1ccc(Cl)cc1` yielded a growth of 78.6%. `COc1ccc(/C=C2\C(=O)N=C3N2NC(c2cc(Br)ccc2O)C=C(C)N3c2ccccc2)cc1` (stereo not given) gave a growth of 95.9%. `CC1=C(CCC(C)N(C)Cc2ccc(OCCCN3CCCC3)cc2)C(C)(C)CCC1` (stereo not given) gave a growth of 36.4%. `CCCc1cc(NC)nc(S(=O)(=O)CC)n1` showed a growth of 108%. In the case of `C[C@@H]1CCC[C@H]1CC(N)C(=O)O` (stereo not given in full), the growth is reported as 103%. For `C=C1C(=O)O[C@H]2[C@H]1CC/C(COC(=O)N[C@H]1C[C@H](O[C@H]3C[C@](O)(C(=O)CO)Cc4c(O)c5c(c(O)c43)C(=O)c3c(OC)cccc3C5=O)O[C@@H](C)[C@H]1O)=C\CC[C@@]1(C)O[C@@H]21`, the growth was 73%. Compound `COCCn1c(-c2csc(-c3cn(C)c4ccc(OC)cc34)n2)cc2cccnc21` has a growth of 58.5%. With `c1ccc(C2=NN[C@H](c3cn(-c4ccccc4)nc3-c3ccccc3)C2)cc1` the growth was -7.83% (active). For `O=C(c1ccc(-c2ccccc2)cc1)c1ccc([N+](=O)[O-])cc1`, the growth was 110%. `CCN(CC)CCOc1ccc(-c2c(-c3ccccc3)c(=O)oc3ccccc23)cc1` showed a growth of 71.2%. Compound `O=C(O)[C@@H]1c2ccccc2-c2ccccc2[C@H]1C(=O)O` has a growth of 94.3%. In the case of `COc1cc(OC)cc(C2=C3CC[C@@H]4[C@H](CC[C@]5(C)C(=O)CC[C@@H]45)C3=CC3C(O)c4cccnc4N4C(=O)COC234)c1` (stereo not given in full), the growth is reported as 90.1%. `Cc1ccc(NC(=S)NNC(=S)NNc2ccccc2)cc1C` showed a growth of 94.4%. Compound `COC(=O)CNC(=O)[C@H](Cc1ccccc1)NCc1ccncc1` has a growth of 106%.
